Source: PubChem BioAssay
Measured potencies and affinities stand elsewhere. Inconclusive results are not listed. The source made the active and inactive calls.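 The calls were made as follows: active = falling signal with fitted half-maximal potency no higher than twice the top valid tested dose; inconclusive = poor fit quality, or flat fit spanning -70% to -30%; inactive = potency over limit, rising signal, or flat fit inside 30%.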

Test: Cryptococcus neoformans growth inhibition, dose response, Alamar Blue, cherry-picks (AID 686998)
Conditions: 24 h; series mostly up to 35 µM

outcome, inactive:
O=C(Nc1cccc(F)c1)N[C@H]1CC[C@@H](CCNS(=O)(=O)c2cccc(Cl)c2)O[C@@H]1CO
CCC(=O)N1[C@@H]2Cn3c(cccc3=O)[C@H]1[C@@H](C(=O)NCc1ccccc1)[C@@H]2CO
Cc1ccc(S(=O)(=O)N[C@@H]2CCCN(Cc3cccc(OCCO)c3)C2)cc1
C[C@H](CO)N1C[C@H](C)[C@@H](CN(C)C(=O)c2cccc(F)c2)Oc2cc(-c3cncnc3)ccc2S1(=O)=O
COc1ccc(NC(=O)N(C)C[C@H]2OCCCC[C@@H](C)Oc3ccc(N(C)C)cc3C(=O)N([C@H](C)CO)C[C@H]2C)cc1
COc1ccc(NC(=O)N(C)C[C@@H]2OCCCC[C@H](C)Oc3ccc(NC(=O)Nc4ccc5c(c4)OCO5)cc3C(=O)N([C@H](C)CO)C[C@@H]2C)cc1
CNC[C@@H]1Oc2cc(Br)ccc2S(=O)(=O)N([C@H](C)CO)C[C@H]1C
O=C(C[C@H]1CC[C@@H]2[C@H](COC[C@@H](O)CN2Cc2cccc(C(F)(F)F)c2)O1)NCc1ccc(Cl)cc1
C[C@@H]1CN([C@H](C)CO)C(=O)c2cc(-c3ccc(F)cc3)cnc2O[C@H]1CN(C)CC1CCCCC1
CC(C)NC(=O)Nc1ccc2c(c1)C(=O)N([C@@H](C)CO)C[C@@H](C)[C@@H](CN(C)C(=O)c1ccncc1)OCCCC[C@@H](C)O2
CCCN(C)C[C@H]1OCCCC[C@@H](C)Oc2ccc(NC(=O)NC(C)C)cc2C(=O)N([C@@H](C)CO)C[C@H]1C
CO[C@@H]1CN(C)C(=O)c2cc(NC(=O)C3CC3)ccc2OC[C@H](C)N(C(=O)c2ccncc2)C[C@H]1C
Cc1cccc(C)c1NC(=O)CN1CCN(C(=O)CNC(=O)c2ccc(N3CCCC3=O)cc2)CC1
C[C@@H]1CCCCO[C@H](CN(C)C(=O)c2ccncc2)[C@H](C)CN([C@H](C)CO)C(=O)c2cc(NC(=O)CCC(F)(F)F)ccc2O1
O=C(C[C@H]1C=C[C@H](NC(=O)C2CCC2)[C@@H](CO)O1)NC1CCC1
CNC(=O)C[C@H]1CC[C@H]2[C@@H](COc3ccc(NC(=O)Nc4ccccc4)cc3C(=O)N2C)O1
C=CCNC(=O)CN(c1ccc(F)cc1)S(=O)(=O)c1ccc(OC)cc1
O=C(Nc1ccc(F)cc1)N1C[C@@H]2[C@H](c3ccccc31)[C@H](CO)N2Cc1cocn1
Cc1ccccc1S(=O)(=O)N[C@H]1CC[C@H](CCNS(=O)(=O)c2cccc(F)c2)O[C@H]1CO
C[C@@H]1CN([C@@H](C)CO)C(=O)CCCn2cc(nn2)CO[C@@H]1CN(C)C(=O)CCCN(C)C
Cc1cccc(C)c1NC(=O)CNC(=O)C1CCCC1
COc1ccccc1-c1ccc([C@H]2[C@@H](C#N)N(C(=O)C3CC3)[C@@H]2CO)cc1
CNC[C@@H]1Oc2c(NS(=O)(=O)c3cccs3)cccc2C(=O)N([C@@H](C)CO)C[C@H]1C
C[C@@H]1CCCCO[C@@H](CN(C)Cc2ccncc2)[C@@H](C)CN([C@@H](C)CO)C(=O)c2cc(NC(=O)c3ccncc3)ccc2O1
CC(Sc1ncnc2c1cnn2-c1ccccc1)C(=O)Nc1ccc(N2CCOCC2)cc1 (centres undefined)
C[C@@H]1CN([C@@H](C)CO)C(=O)c2cc(NS(=O)(=O)c3ccc(F)cc3)ccc2O[C@@H](C)CCCCO[C@@H]1CN(C)Cc1ccc2c(c1)OCO2
C[C@@H](O)C#Cc1ccc([C@@H]2[C@H]3CN(CC4CC4)CCCCN3[C@H]2CO)cc1
CCS(=O)(=O)NCC[C@@H]1CC[C@@H](NS(=O)(=O)c2cccc(F)c2)[C@@H](CO)O1
CCCNC(=O)N1[C@@H](CO)[C@@H](c2ccc(-c3ccccc3)cc2)[C@@H]1CNC(C)=O
C/C=C/c1ccc([C@H]2[C@@H](C#N)N(S(=O)(=O)c3cccc(F)c3)[C@H]2CO)cc1
COc1ccccc1C#Cc1ccc2c(c1)O[C@@H](CN(C)C(C)=O)[C@@H](C)CN([C@H](C)CO)S2(=O)=O
C[C@@H]1CN([C@@H](C)CO)C(=O)c2cc(/C=C/c3ccccc3)cnc2O[C@@H]1CN(C)S(C)(=O)=O
Cc1cc(C)c(NC(=O)C2CCCCN2C)c(C)c1 (centres undefined)
CO[C@H]1CN(C)C(=O)c2cc(NS(=O)(=O)c3ccc(C)cc3)ccc2OC[C@@H](C)N(C(=O)NC(C)C)C[C@@H]1C
COc1ccc(CNC(=O)C[C@H]2CC[C@H]3[C@@H](COc4ccc(NC(=O)C5CC5)cc4C(=O)N3C)O2)cc1
O=C(Cc1cccs1)N1CCN(c2ccccc2)CC1
Cc1noc(C)c1S(=O)(=O)Nc1ccc2c(c1)CC(=O)N([C@@H](C)CO)C[C@@H](C)[C@@H](CN(C)S(=O)(=O)c1cccs1)O2
C[C@@H]1CN([C@@H](C)CO)C(=O)c2cc(NC(=O)C3CCCCC3)ccc2O[C@@H](C)CCCCO[C@@H]1CN(C)C(=O)NC1CCCCC1
O=C(C[C@H]1CC[C@H]2[C@@H](COC[C@H](O)CN2Cc2cccc(Cl)c2)O1)Nc1nccs1
